20 compounds from the supplement of paper PMC3414501 can be followed below.

Counter-ions that a name gives are not always drawn. A number with no mark means an inactive call.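 Rule for the calls: active = score above 5; some higher scores were not called.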

The subject of the assay is S. cerevisiae SK1 pCDA2-eGFP (USY613), sporulating. Briefly: CDA2-GFP sporulation assay sensitivity score (z-score vs DMSO controls); higher = stronger inhibition of sporulation, active = hit call of the paper.
As for `CN1[C@@H]2CC[C@H]1C[C@@H](OC(=O)c1c[nH]c3ccccc13)C2` [Tropisetron hydrochloride] (stock concentration (mM, diluted 1:100): 7.7), the “CDA2-GFP sporulation assay sensitivity score” value was 1.1.
With `O=C1c2cccc3c2[C@H](CCC3)CN1[C@@H]1CN2CCC1CC2` [Palonosetron hydrochloride] (stock concentration (mM, diluted 1:100): 10) the figure was 8.71; with `CCN1CCC[C@H]1CNC(=O)c1c(O)c(Cl)cc(Cl)c1OC` [Raclopride] (stock concentration (mM, diluted 1:100): 10), 0.74; with `COc1ccc(CCN(C)CCCC(C#N)(c2ccc(OC)c(OC)c2)C(C)C)cc1OC` (stereo not given) (stock concentration (mM, diluted 1:100): 10), 2.38.
As for `Clc1ccccc1CN1CCc2sccc2C1` [Ticlopidine hydrochloride] (stock concentration (mM, diluted 1:100): 8.7), the figure is 2.24.
For the compound `CCN1CCC[C@H]1CNC(=O)c1cc(S(N)(=O)=O)ccc1OC` [Levosulpiride] (stock concentration (mM, diluted 1:100): 10), the “CDA2-GFP sporulation assay sensitivity score” value is 0.11.
With `COc1cc(C[C@@H](CO)[C@H](CO)Cc2ccc(O)c(OC)c2)ccc1O` [Secoisolariciresinol] (stock concentration (mM, diluted 1:100): 10) the figure was -0.44; with `O=c1c(O[C@@H]2O[C@H](CO)[C@@H](O)[C@H](O)[C@H]2O)c(-c2ccc(O)c(O)c2)oc2cc(O)cc(O)c12` [Isoquercetrin] (stock concentration (mM, diluted 1:100): 10), -1.49; with `c1cnc(N2CCN(Cc3ccc4c(c3)OCO4)CC2)nc1` [Piribedil] (stock concentration (mM, diluted 1:100): 9.7), 6.47.
With `O=C(O)Cc1ccccc1Nc1c(Cl)cccc1Cl` [Diclofenac] (stock concentration (mM, diluted 1:100): 10) the figure was 0.82; with `COc1cc(C(=O)NC2CCCNC2)cc(OC)c1OC` (stereo not given) [Troxipide] (stock concentration (mM, diluted 1:100): 10.1), -0.11.
For `C[C@H]1COc2c(C3(N)CC3)c(F)cc3c(=O)c(C(=O)O)cn1c23` [Pazufloxacin] (stock concentration (mM, diluted 1:100): 10), the “CDA2-GFP sporulation assay sensitivity score” value is 0.17.
As for `CN(C)CC/C=C1/c2ccccc2COc2ccc(CC(=O)O)cc21` [Olopatadine hydrochloride] (stock concentration (mM, diluted 1:100): 12.7), the figure is 1.08.
With `CN1CCC(=C2c3ccccc3CCc3sccc32)CC1` [Pizotyline] (stock concentration (mM, diluted 1:100): 10) the figure was -0.44.
As for `O=C1[C@H](CC[C@H](O)c2ccc(F)cc2)[C@@H](c2ccc(O)cc2)N1c1ccc(F)cc1` [Ezetimibe] (stock concentration (mM, diluted 1:100): 10), the figure is -0.54; as for `Nc1c2c(nc3ccccc13)CCCC2` [Tacrine hydrochloride] (stock concentration (mM, diluted 1:100): 9), 10.2 (active); as for `O=C(CCCN1CC=C(n2c(=O)[nH]c3ccccc32)CC1)c1ccc(F)cc1` [Droperidol] (stock concentration (mM, diluted 1:100): 10), 3.12.
Regarding `CC(=O)CCCCn1cnc2c1c(=O)n(C)c(=O)n2C` [Lomifylline] (stock concentration (mM, diluted 1:100): 10), the “CDA2-GFP sporulation assay sensitivity score” value is -2.21.
With `O=C1c2c(O)cc(O)cc2OC(c2ccc(O)c(O)c2)C1O` (stereo not given) [Taxifolin] (stock concentration (mM, diluted 1:100): 10) the figure was -0.07; with `CO[C@H]1/C=C/O[C@@]2(C)Oc3c(C)c(O)c4c(c3C2=O)C2=NC3(CCN(CC(C)C)CC3)NC2=C(NC(=O)/C(C)=C\C=C\[C@H](C)[C@H](O)[C@@H](C)[C@@H](O)[C@@H](C)[C@H](OC(C)=O)[C@@H]1C)C4=O` [Rifabutin] (stock concentration (mM, diluted 1:100): 10), 6.
